The source made the active and inactive calls.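 Rule for the calls: active = fitted half-maximal concentration AC50 at or below ten times the highest valid tested dose, with signal falling as DNA is displaced (actives reach about 34 µM in these data); inconclusive = flat fit at moderate signal loss, or poor fit quality; inactive = the rest, including signal rising instead of falling.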
experiment: DNA intercalators displacing acridine orange, dose response, artefact control for KSHV LANA DNA-binding inhibitor project, biochemical, fluorescence polarization, cherry-picked samples, set 2 (AID 504727); conditions: AC50: Acridine orange-DNA displacement; series mostly up to 35 µM; activity change, negative = DNA displacement: at the top concentration;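 for activity change, negative = DNA displacement: 0% = median of neutral control wells and -100% = mitoxantrone positive control wells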

Compound | activity change, negative = DNA displacement | AC50
COc1ccc(C)cc1NC(=O)C(OC(=O)c1cnccn1)c1ccccc1 (configuration not stated) | 0.816% (inactive) | 
Nc1c(/C=C2/C=CC(=O)C(O)=C2)c(=O)nc2sc(CC(=O)N3CCCC3)nn12 | 5.34% (inactive) | 
Cc1cc(NC(=O)CSc2nnc(COc3cccc(C)c3C)n2C)no1 | 5.58% (inactive) | 
O=C(Cn1nc(Cc2ccncc2)c2ccccc2c1=O)N1CCN(C(=O)c2ccco2)CC1 |  | 4.26 µM (active)
C/C(=N/NC(=O)c1ccncc1)c1cc2ccc(O)cc2oc1=O |  | 0.343 µM (active)
Cc1cc2nc3c(=O)[nH]c(=O)[nH]c3nc2c([N+](=O)[O-])c1N |  | 2.41 µM (active)
Cc1ccc(OCC(=O)O/N=C(\N)Cc2ccc([N+](=O)[O-])cc2)cc1C | 4.56% (inactive) | 
NNC(=O)CC1=NNC(=O)C1 | 2.31% (inactive) | 
COc1ccc(NC(=O)NS(=O)(=O)c2ccc(C)cc2)cn1 | -15% (inactive) | 
CN(C)C(=O)c1ccc(NC(=O)COC(=O)C2(c3ccccc3)CCCC2)cc1 | 3.07% (inactive) | 
Cc1cccc(-c2nsc(SCC(=O)Nc3nccs3)n2)c1 | 3.03% (inactive) | 
CCN(C(=O)COC(=O)c1ccc([N+](=O)[O-])o1)C1CCCCC1 | 0.36% (inactive) | 
Nc1ccc2nc3c(=O)[nH]c(=S)[nH]c3nc2c1 |  | 3.69 µM (active)
O=S(=O)(O)c1cccc2c(N=Nc3ccc(O)c4ncccc34)cccc12 | 5.4% (inactive) | 
CCN(CC)S(=O)(=O)N1CCN(S(=O)(=O)N2CCOCC2)CC1 | 3.98% (inactive) | 
S=c1[nH]nc([C@@H]2C[C@H]2c2ccccc2)n1-c1ccccc1Cl | 2.19% (inactive) | 
C=C(C)C(=O)Nc1cccc(C2=NOC3(C2)C[C@@H](C(N)=O)N(C(=O)C2(C)CC2)C3)c1 (some centres not stated) | 4.47% (inactive) | 
